IP6K1 inh = blocks human inositol hexakisphosphate kinase 1; AID 1645851; IP6K1 kinase, ADP-Glo luminescence, 2 h; hits give low values; actives 0.81% (n = 140,000); Q92551; activity change, % (series mostly up to about 58 µM); in the data active means activity change below about -25%; further: on the % scale 0 is the no-effect control and ±100 the full control effect
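ADP-Glo luminescence measures ADP made by human IP6K1 during a 2 h RT reaction with ATP/IP6 (mix at 1.3 mM/130 uM); top library doses 57.5 and 19.1 uM final.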
SNCA expr inh = inhibitors of alpha-synuclein (SNCA) gene expression. HEK-293 SNCA-luciferase knock-in, luminescence, 24 h. Potency, µM (doses to about 57.2 µM), without a hit: at the highest dose activity change, negative = inhibition, most hits filed as inhibitors. actives 0.17% (n = 140,000). AID 1671194;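 further: potency means the concentration at half of the fitted maximal effect; plate controls were DMSO cells for no effect and cell-free wells for full effect; nearly all actives have a fitted effect of over 45% in size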
HEK293 viab = counter-screen for SNCA expression inhibitors: cell viability. HEK-293-SNCA-luc viability, GF-AFC fluorescence, 24 h. actives 0.12% (n = 150,000). Potency, µM (doses to about 57.1 µM), inactives show at the top dose activity change, negative = cytotoxicity, usual class: cytotoxic;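 further: potency means the concentration at half of the fitted maximal effect; 0% = DMSO-treated cells and -100% = medium-only wells without cells; nearly all actives have a fitted effect of over 30% in size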
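HEK-293-SNCA-luc cells (1500/well) plated 24 h, then exposed 24 h to a dilution series; GF-AFC added 30 min at 37C, fluorescence 405/540 nm; normalised to medium-only and DMSO wells, Hill fit.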
KDM5B inhibitor = blocks human KDM5B histone demethylase activity. actives 2.6% (n = 220,000). Potency, µM (highest dose often 57.7 µM), usual class: inhibitors. AID 1347165. KDM5B demethylase, FDH-coupled NADH fluorescence (FDH is formaldehyde dehydrogenase); further: potency means the concentration at half of the fitted maximal effect; 0% is about no effect; nearly all actives have a fitted effect of over 70% in size
Target sequence (Q9UGL1 whole entry, looked up): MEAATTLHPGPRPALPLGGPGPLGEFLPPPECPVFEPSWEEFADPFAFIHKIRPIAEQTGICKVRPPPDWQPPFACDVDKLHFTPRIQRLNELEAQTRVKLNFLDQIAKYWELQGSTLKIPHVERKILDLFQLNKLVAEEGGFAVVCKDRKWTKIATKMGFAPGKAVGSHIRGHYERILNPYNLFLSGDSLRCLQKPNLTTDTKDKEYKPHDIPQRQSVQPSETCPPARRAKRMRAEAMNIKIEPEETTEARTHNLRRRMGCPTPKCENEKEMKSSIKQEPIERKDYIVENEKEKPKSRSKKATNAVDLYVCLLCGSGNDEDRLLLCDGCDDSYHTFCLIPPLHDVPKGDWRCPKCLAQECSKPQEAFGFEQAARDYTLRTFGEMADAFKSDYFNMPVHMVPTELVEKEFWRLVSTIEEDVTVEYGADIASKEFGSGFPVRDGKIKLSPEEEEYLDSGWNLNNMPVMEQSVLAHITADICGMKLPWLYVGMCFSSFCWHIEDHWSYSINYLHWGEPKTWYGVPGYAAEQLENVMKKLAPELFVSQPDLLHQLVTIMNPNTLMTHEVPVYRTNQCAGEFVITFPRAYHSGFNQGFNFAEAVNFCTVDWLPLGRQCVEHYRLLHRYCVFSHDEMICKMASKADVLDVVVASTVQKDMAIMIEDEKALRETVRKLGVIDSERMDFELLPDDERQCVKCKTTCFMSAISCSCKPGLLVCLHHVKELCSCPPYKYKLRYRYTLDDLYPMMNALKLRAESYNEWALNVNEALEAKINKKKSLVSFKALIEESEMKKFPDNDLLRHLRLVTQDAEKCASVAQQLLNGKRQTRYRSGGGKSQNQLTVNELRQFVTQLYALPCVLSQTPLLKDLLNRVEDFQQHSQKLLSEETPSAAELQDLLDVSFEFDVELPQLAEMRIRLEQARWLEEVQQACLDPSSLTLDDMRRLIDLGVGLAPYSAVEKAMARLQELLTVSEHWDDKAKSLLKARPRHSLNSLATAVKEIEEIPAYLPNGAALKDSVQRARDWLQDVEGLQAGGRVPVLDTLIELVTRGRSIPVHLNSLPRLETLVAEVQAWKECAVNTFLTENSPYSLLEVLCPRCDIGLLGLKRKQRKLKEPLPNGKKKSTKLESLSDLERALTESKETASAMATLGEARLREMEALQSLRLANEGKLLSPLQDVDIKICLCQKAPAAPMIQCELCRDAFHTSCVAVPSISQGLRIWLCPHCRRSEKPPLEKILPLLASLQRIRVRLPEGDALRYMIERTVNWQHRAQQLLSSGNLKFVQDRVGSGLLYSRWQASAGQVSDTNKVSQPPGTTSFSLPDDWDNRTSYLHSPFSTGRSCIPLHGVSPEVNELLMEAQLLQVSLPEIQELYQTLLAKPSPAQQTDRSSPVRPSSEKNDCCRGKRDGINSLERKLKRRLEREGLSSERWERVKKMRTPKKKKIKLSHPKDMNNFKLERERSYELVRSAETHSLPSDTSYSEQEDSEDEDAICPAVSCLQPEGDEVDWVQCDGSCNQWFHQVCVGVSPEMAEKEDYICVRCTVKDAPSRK
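Compound dilutions met 200 nM (final) KDM5BΔAP for 10 min at room temperature before substrate addition. The substrate mix held 12.5 µM H3K4me3 with cofactors 25 µM α-ketoglutarate and 50 µM Fe²⁺. NADH signal gain over 30 min defined activity.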
* = called active by the depositor; i = inactive; ? = inconclusive; · = no result shown; ! = repeats disagree; [ ] = remark or other dose. This is a sample that favours compounds with a hit; in the whole collection about 2.9% have one here. Unless noted, the call rests on the fitted dose curve; in most records, active means well fitted curve in the direction sought with a large enough effect; inconclusive means small, poorly fitted or top-dose-only effect, or another doubt; inactive means no such curve, though single readings can be large; an effect the other way counts as inactive or inconclusive.

SMILES	IP6K1 inh	SNCA expr inh	HEK293 viab	KDM5B inhibitor
CCc1noc(-c2cccn3c(CNC(=O)c4cc(C)ccc4C)nnc23)n1	22.4	-24.6%	1.3%	10µM*
CCc1ccc(S(=O)(=O)N2CCN(C3CCN(Cc4ccccn4)C3=O)CC2)cc1 (centres undefined)	11.8	29.7%	5.3%	i
COc1ccc(C(=O)N2CCc3ccc(C(=O)NCc4ccccc4)cc32)cc1	1.0	36.9%	-21.3%	i
O=C(Nc1ccccc1)c1cc2n(n1)CC(c1ccc3c(c1)OCO3)OC2 (centres undefined)	22.3	2.2%	-9.7%	?
COc1ccc(CCNC(=O)Cn2ccn3nc(-c4ccccc4)c(CO)c3c2=O)cc1OC	9.2	41.9%	-7.1%	?
COc1cc(OC)cc(-c2nc(C3CC(=O)N(c4ccc(OC)c(OC)c4)C3)no2)c1 (centres undefined)	7.2	19.9%	7.6%	28.2µM*
CCn1nc(C(=O)Nc2cc(S(=O)(=O)N(C)C)ccc2OC)c2ccccc2c1=O	·	·	·	i
Cc1c(CNC(=O)c2ccc3nc(-c4ccc(F)cc4)cn3c2)cnn1C	20.6	50.4%	-1.1%	28.2µM*
C=CCNC(=O)c1cnn2c1CN(C(C)=O)CC2	-11.7	2.7%[87.6 µM]	3.5%[87.6 µM]	i
Cc1n[nH]c(C)c1C(N)C(=O)N(Cc1cccnc1)Cc1cccnc1 (centres undefined)	7.8	36.2%	-3.6%	i
Cn1cccc1CN1CCCCCNC(=O)[C@@H]2CCC[C@@H]21	14.6	11.9%	5.2%	i
Cc1cn2nc(C(=O)N3CCN(c4cccc(Cl)c4)CC3)cc2c(N2CCCC2)n1	6.0	-17.4%	-6.1%	35.5µM*
Cc1ccc(-c2ccc3nnc(CNC(=O)C4(c5ccccc5)CC4)n3n2)cc1	12.6	-16.9%	-9.5%	28.2µM*
O=C1CCN(Cc2ccc3c(c2)CCO3)CCCC(c2nc(-c3cccnc3)no2)CCN1 (centres undefined)	25.7	-15.6%	-8.8%	i
Cc1ccc(CNC(=O)CN2CC3CC(C2)[C@H]2CCCC(=O)N2C3)o1 (some centres undefined)	-7.8	-17.0%	7.9%	i
COc1ncc(-c2cccc(COc3ccc4c(cnn4CC[S+](C)(=O)[O-])c3)c2)cn1	9.0	38.1%[87.6 µM]	-9.6%[87.6 µM]	35.5µM*
Cc1cn2nc(C(=O)Nc3ccc4c(c3)OCO4)cc2c(N(C)Cc2ccccc2)n1	5.0	43.8%	-6.9%	?
O=C(Nc1ccc2ncnc(N3CCCCC3)c2c1)c1cncc(Br)c1	12.7	4.8%	-0.5%	28.2µM*
CCC(COC)NC(=O)c1c(C)noc1-c1cc(OC)c(OC)c(OC)c1 (centres undefined)	13.6	0.4%	3.5%	28.2µM*
COc1ccc(CNC(=O)c2sccc2-c2ccccc2)cc1OC	·	·	·	i
Cc1nn(CC(=O)N2CCCCC2)c(=O)c2cc3occc3n12	14.1	63.6%	?	i
Cc1ccc(-c2cnn3c(N4CCN(CCO)CC4)cc(C)nc23)cc1	·	·	·	i
Cc1cccc2ncc(C(=O)NCc3cc4n(n3)CCCNC4)c(=O)n12	13.4	-9.2%	-1.1%	28.2µM*
Cc1ccc(NC(=O)c2nnc(SCC(=O)NC3CCCC3)s2)cc1	·	·	·	i
CCc1ncc(CN2CCCC23CCN(c2ccc(C(F)(F)F)cn2)CC3)cn1	-15.8	8.7%	-17.7%	?
SMILES	IP6K1 inh	SNCA expr inh	HEK293 viab	KDM5B inhibitor
COC[C@@H]1CN(C(=O)c2ccc(F)cc2Cl)C[C@H]1C(N)=O	13.9	-5.9%	-2.2%	i
COc1cccc(CN2CCNc3cnc(-c4ccccc4)cc3C2)c1	-14.1	13.6%[87.6 µM]	-8.0%[87.6 µM]	35.5µM*
O=C(NCc1cccs1)c1c[nH]c2ncccc12	17.8	16.1%[87.6 µM]	21.7%[87.6 µM]	i
O=C(c1ccc(CNc2nccc(-c3cccnc3)n2)cc1)N1CCCCC1	24.9	-15.0%	-12.8%	28.2µM*
Cc1cn2nc(C(=O)NCc3ccc(F)cc3F)cc2c(=O)[nH]1	-1.5	11.9%	3.5%	i
CC(C)c1noc(-c2cn(C3CCCN(C(=O)c4cccc5[nH]ccc45)C3)nn2)n1 (centres undefined)	0.0	49.5%	-14.8%	17.8µM*
COc1ccccc1CC(=O)NCc1nnc2ccc(-c3ccc(C)cc3)nn12	-3.1	-21.4%	-8.4%	?
Cc1cc2c(-c3ccc(S(C)(=O)=O)cc3)nc(-c3c(C)noc3C)cc2[nH]1	-19.4	54.7%[87.6 µM]	-2.2%[87.6 µM]	35.5µM*
CCN1C(C(=O)c2ccccc2)=C(OC(=O)C(C)C)c2ccccc2S1(=O)=O	-3.5	?	-24.8%	?
Cc1cc(C)cc(C(=O)NC(Cc2ccccc2)C(=O)N2CCN(c3ccccn3)CC2)c1 (centres undefined)	10.4	2.0%	-1.1%	25.1µM*
O=C(O)C1Cc2nc[nH]c2CN1C(=O)CCc1cn2ccccc2n1 (centres undefined)	26.8	-23.9%	-2.1%	11.2µM*
COCCNC(=O)c1cc(-c2ccc(OC)cc2)nc2c1c(C)nn2-c1ccccc1	-3.7	271.1%	5.3%	?
COCc1ccc2c(c1)c(OC(C)(C)C(=O)NC1CC1)nn2CCC(C)C	-7.1	-39.5%[87.6 µM]	-1.1%[87.6 µM]	39.8µM*
CS(=O)(=O)N1CCCC1c1noc(CCC(=O)O)n1 (centres undefined)	17.2	-27.1%	7.7%	i
O=C(Cc1c[nH]c2ncc(-c3ccncc3)cc12)N1CCOCC1	-3.3	14.2%[87.6 µM]	1.6%[87.6 µM]	i
Cc1cc(NCc2cncn2CC(C)C)n2nc(C)cc2n1	6.8	4.0%	-8.6%	?
Cc1cn2nc(C(=O)N3CCN(c4ccccn4)CC3)cc2c(N2CCCC2)n1	2.8	-1.2%	?	25.1µM*
O=C(CC(F)(F)F)N1CCC(c2noc(-c3cccnc3)n2)C1 (centres undefined)	12.9	-6.4%	6.9%	i
NC(=O)c1cccc(-c2cc(-c3cccnc3)c3cncn3c2)c1	294.4	-0.2%[87.6 µM]	-9.7%[87.6 µM]	?
COCc1nc2nccc(-c3ccc4c(c3)OCCCO4)n2n1	6.3	12.6%	-2.6%	17.8µM*
CCC[C@@H]1CN(S(=O)(=O)c2ccc(OC(F)F)cc2)C[C@H]1N(C)C	-1.6	-0.6%	10.5%	i
COc1ccccc1-c1nc(C(=O)NCCc2ccc(Cl)cc2)n2ccncc12	-10.5	-12.5%	7.9%	79.4µM*
COCCN1CC2(CCCN(c3cc(C)c4ccccc4n3)C2)CCC1=O (centres undefined)	-3.9	24.4%	2.9%	28.2µM*
O=C(NCc1ccccc1F)c1cc(Br)cn2ccnc12	-9.9	30.7%	-1.6%	22.4µM*
O=C1CCSc2ccc(S(=O)(=O)NCCc3cccs3)cc2N1	·	·	·	i
SMILES	IP6K1 inh	SNCA expr inh	HEK293 viab	KDM5B inhibitor
CN1CCC2(C1)CN(Cc1ccccc1)c1ccc(C(=O)Nc3ccn(C)n3)cc12 (centres undefined)	7.0	29.4%[87.6 µM]	0.5%[87.6 µM]	?
O=C(c1n[nH]c2c1CCCC2)N1CCCC2(C1)Nc1cccnc1NC2=NC1CCCC1 (centres undefined)	0.0	-18.7%	-14.0%	25.1µM*
O=C(Cn1ccn2nc(-c3ccccc3)c(CO)c2c1=O)NCc1ccc2c(c1)OCO2	7.1	-10.2%	7.8%	31.6µM*
CC1(C(=O)NCC2CC2)CCCc2cnc(NCc3ccccc3)nc21 (centres undefined)	0.1	?	0.9%[87.6 µM]	35.5µM*
Cc1ccc2nc(C3CCN(Cc4ccc(-c5cccs5)cc4)CC3)[nH]c(=O)c2c1	-0.9	?	-22.0%	28.2µM*
CC(C)(C)CC(=O)N1CCN2C(=O)c3cc(-c4ccc5c(c4)OCO5)ccc3NC(=O)[C@H]2C1	6.3	?	6.1%	?
O=C(NCc1ccc(Cl)cc1)c1cccn2cncc12	-2.5	-7.2%[87.6 µM]	?	?
Cc1ccc2c(CSc3nnnn3C(C)(C)C)cc(=O)oc2c1	·	·	·	i
COc1ccc(-c2cc(N3CCC(NC(=O)COc4ccccc4C)CC3)n[nH]2)cc1	17.5	?	?	15.8µM*
COc1ccc(-c2cc3c(=O)n(CCNC(=O)c4ccc(OC)c(OC)c4)ccn3n2)cc1	-9.3	95.2%	-5.5%	?
COc1ccc(-c2ccc3c(n2)CN(Cc2ccccc2)C(=O)CO3)cc1F	-6.6	7.5%[87.6 µM]	-15.6%[87.6 µM]	20µM*

Screens (PubChem BioAssay)
